# Measured values published in PubChem BioAssay (NCATS).
# Results filed as inconclusive are left out. Calls of active or inactive are those of the source. Unless noted, calls come from the whole dose curve; as a rule, active = well fitted curve in the direction sought with a large enough effect; inconclusive = small, poorly fitted or top-dose-only effect, or another doubt; inactive = no such curve, though single readings can be large; an effect the other way counts as inactive or inconclusive.
# Assays:
# [1] = molecular target: DNA repair nuclease/redox regulator APEX1 (Homo sapiens) (UniProt P27695); assay: qHTS Validation Assay for Inhibitors of the Human Apurinic/apyrimidinic Endonuclease 1 (APE1) (AID 1705;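 note: TAMRA fluorescence gain over two minutes as APE1 cuts a quenched THF abasic duplex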)
# Summary of the method: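 Fluorogenic double-stranded THF abasic-site substrate (5'-TAMRA/3'-BHQ-2), 50 nM final. Enzyme preincubated with compound 15 min at room temperature, then substrate added. Kinetic fluorescence (ex 525/em 598 nm) read three times at 60 s intervals; activity taken as third-minus-first read difference.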
# [2] = molecular target: Endonuclease 4 (Escherichia coli (strain K12)) (UniProt P0A6C1); assay: Counterscreen for APE1 Inhibitors: qHTS Validation Assay for Inhibitors of Endonuclease IV (AID 1708)
# Summary of the method: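 E. coli EndoIV at 2 nM final, preincubated 15 min at room temperature with compound, then 50 nM TAMRA/BHQ-2 THF abasic-site duplex added. Buffer: 50 mM Tris-HCl pH 7.5, 50 mM NaCl, 2 mM MgCl2, 1 mM DTT, 0.01% Tween-20. Kinetic fluorescence increase, third minus first read.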
# [3] = qHTS Assay for Modulators of Human Peripheral Myelin Protein 22 (PMP22) Expression/Activity (AID 1967; active = well fitted curve in the direction sought with a large enough effect in the signal ratio; the % refers to the signal ratio)
# Summary of the method: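 Mouse MSC80 Schwann cells carrying Pmp22 promoter–green click beetle luciferase plus EF-alpha–red luciferase control, dosed 24 h at 37 °C. Dual-filter luminescence, overlap-corrected; %Activity from green/red ratio normalised to untreated cells, concentration-response curves fitted.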
# [4] = molecular target: Ferritin light chain (Equus caballus) (UniProt P02791); assay: qHTS Validation Assay for Identification of Novel General Anesthetics (AID 2323)
# Summary of the method: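 Horse-spleen apoferritin (10 uM) in PBS with 50% saturated 1-aminoanthracene; compounds pin-transferred, 10 min at room temperature. Fluorescence read at 380/535 nm, normalized to free 1-AMA and 1-AMA/apoferritin values; four-parameter Hill fit.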
# [5] = molecular target: ATP-dependent DNA helicase Q1 (Homo sapiens) (UniProt P46063); assay: qHTS Validation Assay for Inhibitors of RecQ-Like Dna Helicase 1 (RECQ1) (AID 2353)
# Summary of the method: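 50 nM RECQ1T1 preincubated 15 min with compound in Tris pH 8.0 buffer with MgCl2, DTT, Tween-20 and 2.5 ug/ml poly(dI-dC); started with 200 nM TAMRA/BHQ-2 forked duplex and 2 mM ATP. Unwinding read as fluorescence (525/598 nm), two reads 2 h apart.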
# [6] = Cytometric Cell-Based qHTS for Inhibitors of the mTORC1 Signaling Pathway in MEF (Tsc2-/-, p53-/-) Cells (AID 2660);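 note: percent of cells above a phospho-rpS6 to PI ratio cutoff in each well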
# Summary of the method: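 Immunofluorescence qHTS of rpS6 Ser235/236 phosphorylation: MEFs (Tsc2-/-, p53-/-) treated 24 h, 37 C, in DMEM + 10% FBS. Alexa-488 signal normalized to PI count, referenced to rapamycin (7.5 nM) and DMSO; PI cell number recorded for viability.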
# [7] = High Content Imaging Cell-Based qHTS for Inhibitors of the mTORC1 Signaling Pathway in MEF (Tsc2-/-, p53-/-) Cells (AID 2666); conditions: at 38.3 µM (top of the series);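 note: percent of cells scored positive for phospho-rpS6 Ser235/236 immunostaining by imaging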
# Summary of the method: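 Phospho-rpS6 (Ser235/236) immunofluorescence, normalized and scored as % positive cells using rapamycin and DMSO controls, was read in empty-vector Tsc2-/-, p53-/- MEFs after 24 h compound exposure at 37 C; propidium iodide counted cells.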
# [8] = High Content Imaging Cell-Based qHTS for Inhibitors of the mTORC1 Signaling Pathway in MEF Cells (AID 2667);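 note: Tsc2-/- p53-/- MEFs stably re-expressing wild-type Tsc2 exposed 24 h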
# Summary of the method: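 WT MEFs (Tsc2-/-, p53-/- re-expressing Tsc2), in DMEM + 10% FBS, were treated with compound for 24 h at 37 C. Cells were then fixed and stained for phospho-rpS6 Ser235/236 with propidium iodide as cell count. Values are % positive cells, with thresholds set against rapamycin-treated cells.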
# [9] = qHTS Assay for Identification of Small Molecule Inducers of Hypoxia Response (AID 2120; active = well fitted curve in the direction sought with a large enough effect in the signal ratio, with a control signal flat, not every such curve was filed as active; the % refers to the signal ratio)
# Summary of the method: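 ME-180 HRE-bla cells plated in Opti-MEM/0.5% dialyzed FBS, rested 4-5 h, then dosed with compound titrations by pin tool. After 17 h at 37 degrees C, CCF4 dye loaded 2.5 h at RT; 460/530 nm ratio gave %Activity and AC50.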
# [10] = molecular target: RecQ-like DNA helicase BLM (Homo sapiens) (UniProt P54132); assay: qHTS Validation Assay for Inhibitors of Bloom's syndrome helicase (BLM) (AID 2364)
# Summary of the method: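 50 nM BLM preincubated 15 min at room temperature with compound in pH 8.0 Tris buffer containing 2.5 ug/ml poly(dI-dC); started with 200 nM TAMRA/BHQ-2 forked duplex and 2 mM ATP (final). Unwinding read as TAMRA fluorescence increase, two reads 2 h apart.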
# Chain of ATP-dependent DNA helicase Q1 (Homo sapiens) (P46063 whole entry, looked up): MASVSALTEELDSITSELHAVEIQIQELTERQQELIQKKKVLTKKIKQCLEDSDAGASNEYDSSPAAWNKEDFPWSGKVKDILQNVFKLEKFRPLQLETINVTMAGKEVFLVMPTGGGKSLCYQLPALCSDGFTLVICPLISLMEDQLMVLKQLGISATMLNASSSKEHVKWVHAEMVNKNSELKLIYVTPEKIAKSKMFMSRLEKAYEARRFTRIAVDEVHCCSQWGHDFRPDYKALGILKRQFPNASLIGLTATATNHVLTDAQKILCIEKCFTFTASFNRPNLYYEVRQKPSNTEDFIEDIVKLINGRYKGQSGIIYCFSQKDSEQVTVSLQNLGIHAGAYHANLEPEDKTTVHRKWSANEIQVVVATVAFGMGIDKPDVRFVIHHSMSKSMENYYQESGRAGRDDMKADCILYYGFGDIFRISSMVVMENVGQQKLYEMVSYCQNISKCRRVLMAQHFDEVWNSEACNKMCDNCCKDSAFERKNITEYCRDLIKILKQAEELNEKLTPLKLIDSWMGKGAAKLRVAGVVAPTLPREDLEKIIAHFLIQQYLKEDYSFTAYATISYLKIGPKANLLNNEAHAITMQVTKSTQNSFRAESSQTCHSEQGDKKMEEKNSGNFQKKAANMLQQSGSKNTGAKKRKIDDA
# Chain of DNA repair nuclease/redox regulator APEX1 (Homo sapiens) (P27695 whole entry, looked up): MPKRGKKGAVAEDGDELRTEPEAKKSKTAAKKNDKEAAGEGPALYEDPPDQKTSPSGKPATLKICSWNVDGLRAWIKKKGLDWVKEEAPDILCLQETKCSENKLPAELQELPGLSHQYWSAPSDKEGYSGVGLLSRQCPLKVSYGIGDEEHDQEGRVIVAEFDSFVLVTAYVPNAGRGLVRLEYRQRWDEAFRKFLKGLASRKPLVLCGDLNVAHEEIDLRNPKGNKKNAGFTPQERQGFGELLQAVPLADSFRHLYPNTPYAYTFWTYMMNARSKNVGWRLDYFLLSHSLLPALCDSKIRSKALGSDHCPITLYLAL
# Chain of Ferritin light chain (Equus caballus) (P02791 2-175 limits assumed): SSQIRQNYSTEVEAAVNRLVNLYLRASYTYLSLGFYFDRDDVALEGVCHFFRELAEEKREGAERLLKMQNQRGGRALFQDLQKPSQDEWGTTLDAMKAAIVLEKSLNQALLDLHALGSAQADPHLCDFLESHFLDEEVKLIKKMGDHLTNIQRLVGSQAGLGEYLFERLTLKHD
# Chain of RecQ-like DNA helicase BLM (Homo sapiens) (P54132 whole entry, looked up): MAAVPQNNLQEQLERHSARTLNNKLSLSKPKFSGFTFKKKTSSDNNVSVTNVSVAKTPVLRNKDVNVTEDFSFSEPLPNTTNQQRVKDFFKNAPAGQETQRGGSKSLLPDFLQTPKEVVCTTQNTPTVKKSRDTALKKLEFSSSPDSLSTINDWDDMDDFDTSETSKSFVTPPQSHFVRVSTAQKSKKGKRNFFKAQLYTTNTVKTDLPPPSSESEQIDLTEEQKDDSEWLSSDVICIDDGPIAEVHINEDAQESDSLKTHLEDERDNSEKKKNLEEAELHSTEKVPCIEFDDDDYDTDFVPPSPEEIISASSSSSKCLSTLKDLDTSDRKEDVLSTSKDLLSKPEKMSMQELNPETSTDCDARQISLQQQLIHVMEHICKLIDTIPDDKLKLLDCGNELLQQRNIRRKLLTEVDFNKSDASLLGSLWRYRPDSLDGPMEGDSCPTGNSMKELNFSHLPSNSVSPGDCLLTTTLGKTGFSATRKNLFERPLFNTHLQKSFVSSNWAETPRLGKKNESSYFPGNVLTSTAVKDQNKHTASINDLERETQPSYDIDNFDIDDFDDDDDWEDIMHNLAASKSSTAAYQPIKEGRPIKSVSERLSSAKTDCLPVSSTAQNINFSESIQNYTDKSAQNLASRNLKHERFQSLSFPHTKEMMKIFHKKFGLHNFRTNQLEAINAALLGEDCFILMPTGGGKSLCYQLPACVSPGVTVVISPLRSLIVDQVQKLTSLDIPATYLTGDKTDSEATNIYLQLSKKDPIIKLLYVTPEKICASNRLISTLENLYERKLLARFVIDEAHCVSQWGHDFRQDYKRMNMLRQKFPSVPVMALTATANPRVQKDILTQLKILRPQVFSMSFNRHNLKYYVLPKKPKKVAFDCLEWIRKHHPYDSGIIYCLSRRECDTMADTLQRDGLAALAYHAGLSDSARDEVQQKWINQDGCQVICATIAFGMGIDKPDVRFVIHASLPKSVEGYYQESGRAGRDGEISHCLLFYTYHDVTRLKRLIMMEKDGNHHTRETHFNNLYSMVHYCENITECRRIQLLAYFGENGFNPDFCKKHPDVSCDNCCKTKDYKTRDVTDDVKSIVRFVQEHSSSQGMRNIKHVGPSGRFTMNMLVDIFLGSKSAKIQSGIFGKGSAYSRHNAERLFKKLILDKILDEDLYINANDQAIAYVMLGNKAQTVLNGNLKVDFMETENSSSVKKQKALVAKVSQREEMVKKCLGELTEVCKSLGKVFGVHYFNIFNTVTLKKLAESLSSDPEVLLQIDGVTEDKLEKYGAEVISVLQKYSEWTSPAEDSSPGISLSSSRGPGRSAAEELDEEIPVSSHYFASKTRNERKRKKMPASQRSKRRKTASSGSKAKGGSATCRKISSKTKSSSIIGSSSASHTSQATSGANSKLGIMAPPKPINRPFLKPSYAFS
compound,measurement,setting,value
NCCCC(=O)O,outcome,[1],inactive
same,outcome,[2],inactive
same,outcome,[3],inactive
same,outcome,[4],inactive
same,outcome,[5],inactive
same,outcome,[6],inactive
same,outcome,[7],inactive
same,outcome,[8],inactive
O=C(O)CC(O)(CC(=O)O)C(=O)O,outcome,[9],inactive
COC(C)=O,outcome,[9],inactive
CN(C)Cc1ccccc1,outcome,[9],inactive
CN[C@H]1CC[C@@H](c2ccc(Cl)c(Cl)c2)c2ccccc21,outcome,[1],inactive
same,outcome,[2],inactive
same,outcome,[5],inactive
same,outcome,[10],inactive
C=Cc1ccccc1,outcome,[9],inactive
CCCCCCCCCC(=O)O,outcome,[9],inactive
